# FBW7 act: activators of human E3 ligase FBW7 | Q969H0 | AlphaScreen FBW7–phospho-cyclin E peptide binding, activator screen | normalized activity (activation), % at 26.1 µM | hit rate 0.13% among 650,000 | AID 1259310; in the data active = normalized activity above about 1.9%;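 also: purified mutant Fbw7 with reduced substrate affinity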
# Target sequence (Q969H0 whole entry, looked up): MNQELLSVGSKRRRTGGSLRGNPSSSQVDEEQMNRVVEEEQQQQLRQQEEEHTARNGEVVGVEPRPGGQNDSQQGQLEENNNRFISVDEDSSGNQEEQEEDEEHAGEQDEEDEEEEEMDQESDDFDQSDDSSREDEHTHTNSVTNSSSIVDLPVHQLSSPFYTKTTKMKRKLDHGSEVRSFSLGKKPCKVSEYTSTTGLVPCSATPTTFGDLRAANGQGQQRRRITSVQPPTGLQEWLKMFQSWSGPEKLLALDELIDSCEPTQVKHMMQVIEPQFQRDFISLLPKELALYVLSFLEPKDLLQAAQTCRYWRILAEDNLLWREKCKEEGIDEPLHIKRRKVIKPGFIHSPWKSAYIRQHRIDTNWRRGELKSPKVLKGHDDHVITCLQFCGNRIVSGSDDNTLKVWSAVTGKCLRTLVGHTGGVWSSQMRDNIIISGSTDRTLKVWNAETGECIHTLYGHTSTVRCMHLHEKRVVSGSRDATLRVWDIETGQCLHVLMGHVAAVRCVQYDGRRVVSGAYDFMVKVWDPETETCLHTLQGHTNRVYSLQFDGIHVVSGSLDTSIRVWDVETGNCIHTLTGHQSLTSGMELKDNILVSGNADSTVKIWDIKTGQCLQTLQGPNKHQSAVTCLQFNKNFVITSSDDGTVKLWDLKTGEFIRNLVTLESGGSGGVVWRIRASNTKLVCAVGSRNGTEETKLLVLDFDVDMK
# GPR151 ag: activates the human receptor GPR151 | Q8TDV0 | PathHunter beta-arrestin GPR151 cells, luminescence | activation, % at 11.2 µM | hit rate 1% among 650,000; in the data active = activation above about 4.9%
# TEAD-YAP block: TEAD-YAP interaction inhibition | inhibition, % at 9.12 µM | hit rate 1.4% among 640,000 | HEK-TIYL cells, TEAD-Gal4/YAP UAS-luciferase luminescence; in the data active = inhibition above about 32%
# MITF inh: inhibitors of human MITF; AlphaScreen MITF homodimerization, bead proximity signal; inhibition, % at 2.6 µM; hit rate 0.91% among 650,000; AID 1259374; in the data active = inhibition above about 50%
# Hits are given with their value; . = inactive. A selection: hits, their analogues and other compounds. The true share with any hit is near 3.4%.
SMILES,FBW7 act,GPR151 ag,TEAD-YAP block,MITF inh
CC(=O)c1ccc2c(c1)C1C=CCC1C(c1ccccc1F)N2 (stereo not drawn),.,.,.,.
COc1cccc(Cn2c(=O)n(CCCCC(=O)NC3CCCCC3)c(=O)c3ccccc32)c1,.,.,.,.
CC1(C)CC(=NNC(=O)c2n[nH]c3c2CCC3)CC(C)(C)N1,.,.,62,.
CC(=O)c1cc2c(N)c(C(=O)NC3CC(C)(C)NC(C)(C)C3)sc2nc1C,.,.,.,.
c1cc(-n2cnc3c(NCCN4CCOCC4)nc(NCCN4CCOCC4)nc32)cs1,.,.,.,.
O=C(Nc1ccc(F)cc1)c1ccc(Cl)c([N+](=O)[O-])c1,.,.,48,.
COc1ccc(C(C)C)cc1-c1cnc2ccc(NCc3ccco3)nn12,.,.,59,.
Oc1c(C(Nc2ccccn2)c2cccnc2)cc(Cl)c2cccnc12 (stereo not drawn),.,.,58,85
CCCn1c(NC(=O)c2cccc(S(=O)(=O)N(C)C(C)C)c2)nc2ccccc21,.,.,34,.
O=C(CN1CCC(O)(c2cccc(C(F)(F)F)c2)CC1)N1CCCc2ccccc21,.,.,.,.
N#Cc1ccc(NC(=O)c2cc(-c3ccc(Cl)cc3)on2)cc1,.,.,.,.
Fc1ccc(-c2cnc3ccc(NCCc4ccccn4)nn23)cc1,.,.,68,.
Cc1cc(-n2sc(Cl)c(C)c2=O)ccc1Cl,.,.,43,.
CCOc1ccc(-n2c(=S)sc3c(=O)[nH]c(SCc4ccc(C)cc4)nc32)cc1,.,.,.,.
CCCN1C(=O)COc2ccc(-c3csc(NC(=O)C(CC)CC)n3)cc21,.,.,32,.
CCN1C(=O)CC(C(=O)Nc2ccc(Br)cc2)SC1=Nc1ccc(C)c(C)c1 (stereo not drawn),.,.,.,.
O=C1CCCN1CCCNc1nc(NC2CC2)c2ncn(-c3ccsc3)c2n1,.,.,34,.
COc1ccc(-c2nc(-c3ccc(O)cc3)[nH]c2-c2ccccc2)cc1OC,.,.,.,.
CCOC(=O)CS(=O)(=O)c1ccc(C(=O)N2CCN(c3cccc(C)c3C)CC2)cc1[N+](=O)[O-],.,.,34.2,.
COc1ccc(-c2nc(NC3CCN(Cc4ccccc4)CC3)c3ncn(C(C)C)c3n2)cc1,.,.,.,.
Cn1nc(CC(=O)Nc2ccc(F)cc2F)c2ccccc2c1=O,.,.,34.5,.
CCOC(=O)C1=CN(Cc2ccc(F)cc2)C=C(C(=O)OCC)C1c1ccc(SC)cc1,1.9,.,.,.
Cc1ccc(OCC(=O)N/N=C\c2ccc(F)cc2)c([N+](=O)[O-])c1,.,.,.,.
CCOC(=O)C1=C(CN2CCCc3ccccc32)NC(=O)NC1c1ccc(C)cc1 (stereo not drawn),.,.,61,.
Cc1cccc(N2CCN(C(=O)c3cc(S(=O)(=O)N4CCOCC4)cn3C)CC2)c1C,.,.,.,.
SMILES,FBW7 act,GPR151 ag,TEAD-YAP block,MITF inh
Cc1sc2nc(SCC#N)[nH]c(=O)c2c1C,.,.,46,.
Cc1c(Cl)cccc1S(=O)(=O)N1CCC(Cn2c(C)nc3ccccc32)CC1,.,.,36,.
Cc1ccc(C(=O)Nc2cc(C)c(O)cc2C)cc1,.,.,65.3,.
Cc1ccccc1-c1nsc(SCC(=O)NC2CCCC2)n1,.,.,.,.
O=C(N/N=C/c1ccc(O)c2ncccc12)c1ccc(F)cc1,.,.,.,113
Cc1cc2c(cc1S(=O)(=O)N1c3ccccc3CC1C)OCC(=O)N2 (stereo not drawn),.,.,.,.
CCOc1ccc(C2=NC(c3ccc(C(F)(F)F)cc3)NC(c3cc(Br)ccc3O)C2)cc1 (stereo not drawn),.,.,.,.
O=[N+]([O-])c1ccc2nc(CCCc3nc4ccc([N+](=O)[O-])cc4[nH]3)[nH]c2c1,.,.,.,.
C/C(N)=C(/C#N)C(=O)COC(=O)c1cncc(Br)c1,.,.,.,.
COC(CNC(=O)c1ccc2c(c1)N=C(C)c1c(C)ccc(C)c1S2)OC,.,.,58,.
COc1cc(OC)cc(C(=O)Nc2cc(C(=O)N(C)Cc3ccccc3)ccc2N2CC3CC(C2)c2cccc(=O)n2C3)c1 (stereo not drawn),.,.,.,.
CC(=O)Nc1ccc2nc(NC(=O)c3ccccc3C)sc2c1,.,.,.,.
OC1(c2ccc(OC(F)F)cc2)CSC(=Nc2cccnc2)N1C1CC1 (stereo not drawn),.,.,42,.
Cc1nc2ncnn2c(NCc2ccc(F)cc2)c1C,.,.,45,.
CCN(CC)C(=O)N1c2ccccc2CCc2ccccc21,.,.,41.9,.
FC(F)(F)c1cccc(CNc2nc(Nc3cccnc3)nc3c2ncn3-c2ccccc2)c1,.,.,46,.
CCCC(=O)NC(c1ccc(OC)cc1)c1cc([N+](=O)[O-])c2cccnc2c1O (stereo not drawn),.,.,.,.
CC(C)C(CO)Nc1nccn2c(-c3ccc(C(=O)NC4CC4)cc3)cnc12 (stereo not drawn),.,.,51,.
Cc1ccccc1NC(=O)C(=O)N/N=C/c1ccccc1O,.,.,.,52
O=C(c1cc(COc2cccc3cnccc23)on1)N1CCN(C(=O)c2cccs2)CC1,.,.,43,.
O=C(NCc1cccnc1)c1ccnc(Nc2nccc3ccccc23)c1,.,.,.,.
CC(=O)c1ccc(NC(=O)/C(Cl)=C/c2ccccc2)cc1,.,.,.,.
CC1=C(C(=O)OC2CCCCC2)C(c2cc([N+](=O)[O-])ccc2Cl)CC(=O)N1 (stereo not drawn),.,.,.,.
c1cnc(SCCCOc2ccc3ccccc3c2)nc1,.,.,.,.
COc1ccc(C2CC(c3cccs3)=NN2C(=O)CSc2nnc(CNC(=O)COc3ccccc3)n2-c2ccccc2OC)cc1 (stereo not drawn),.,.,32,.
SMILES,FBW7 act,GPR151 ag,TEAD-YAP block,MITF inh
Oc1[nH]c2ccccc2c1C=NCc1ccco1,.,.,.,.
O=C(O)c1ccc(Br)c(S(=O)(=O)N2CCCCCC2)c1,.,.,.,.
CC(=O)NCCc1ccc(S(=O)(=O)Nc2c(C)cc(Br)cc2C)cc1,.,.,.,.
CCCNC(=O)c1ccc2c(c1)ncn2-c1cc(OC)ccc1OC,.,.,.,.
CCN(C1CCCCC1)S(=O)(=O)c1ccc(C(=O)Nc2ccc(F)cc2)cc1,.,.,33,.
CSc1ccc(-c2cc(=O)c3ccccc3o2)cc1,.,.,.,.
OC1CCCc2c1[nH]c1ccc(Br)cc21 (stereo not drawn),.,.,.,.
O=C(NC1CC1)c1ccc(-c2nc(C(=O)Nc3ccc(Oc4ccccc4)cc3)cs2)cc1,.,.,32.5,.
C/C(CC(=O)N(C)c1ccccc1)=N\NC(=O)COc1ccccc1C,.,.,.,.
CC(C)OC(=O)c1nn2c(C(F)(F)F)cc(-c3ccc(F)cc3)nc2c1Cl,.,.,.,.
O=C(CCC(=O)N1CCN(c2ccccc2)CC1)N1CCN(c2ccccc2)CC1,.,.,.,.
N#Cc1ccc(-c2cnc3ccc(NCCc4cccnc4)nn23)cc1,.,.,34,.
COC(=O)c1[nH]c2c(c1C)C(=O)CC(c1ccccc1Cl)C2 (stereo not drawn),.,.,52,.
NC(=O)c1ccc(-c2nc(NCCN3CCOCC3)c3ncn(-c4ccsc4)c3n2)cc1,.,.,33,.
Cc1ccccc1C(=O)NCCN1CCn2cc(OCc3ccccc3)c(=O)cc2C1=O,.,.,.,.
